About 83,000 compounds went through this panel and 20% of them were active in at least one assay; those are over-represented in the sample as a whole.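 Compound tested at a single concentration for 48 hours in 96-well plates; a percent growth value below 10 was scored as active.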 A number with no mark means an inactive call. The source made the active and inactive calls.
test system: BT-549 breast; assay: NCI-60 one-dose screen, 48 h (100 = growth as untreated, 0 = no growth, -100 = all killed); conditions: 10 µM unless noted
Procedure: Growth inhibition of the BT-549 human tumor cell line is measured as a screen for anti-cancer activity. Cells are grown in 96 well plates and exposed to the test compound for 48 hours. Compounds are tested at a single concentration, which is 10^-5 M for most compounds. The reported endpoint is percent growth (GI% or GIPRCNT), where numbers from 0 - 100% represent growth inhibition, and numbers from -100% - 0 represent cell death. For example, a value of 40 represents 60% growth inhibition. A value of 0 means no net growth occurred over the course of the experiment. A value of -40 indicates 40% of cells at the beginning of the experiment died by the end of the experiment. A value of -100 means all cells are dead at the end of the experiment.
NCI-60 Human Tumor Cell Lines Screen was performed using the standard one-dose NCI protocol, which is described in more detail at https://dtp.cancer.gov/discovery_development/nci-60/default.htm.
Compounds with GIPRCNT values below 10 were considered active. Activity score was based on GIPRCNT using the following formula: […]
Score is 0 for GIPRCNT values of 100 or above, 50 for GIPRCNT values of 0, and 100 for GIPRCNT values of -100.

Compound | growth
COC(=O)c1c2c(n3ccc(C)cc13)C(=O)c1ccccc1C2=O | 69.7%
COc1ccc(Nc2ncccc2NC(=O)c2cn(Cc3cccc(Oc4ccccc4)c3)nn2)cc1OC | 73%
COC(=O)Cc1nc(C#N)c(N(C)C)o1 | 92.6%
NC(=O)OCCn1cc(-c2nc(-c3c[nH]c4ncccc34)cs2)c2ccccc21 | 32.8%
CCOC(=O)c1cn2ncnc(Oc3ccc(NC(=O)NC4CC4)c(F)c3)c2c1C | 103%
Cn1cc(-c2nonc2-c2c[nH]c3ccccc23)c2ccccc21 | 18.7%
O=C(Nc1ccccc1)c1sc(-c2ccccc2)cc1O | 95.8%
CN(C)c1ccc(C(=NO)c2ccc(N(C)C)cc2)cc1 | 53.4%
COc1cc2c(c(OC)c1OC)C(=O)CC(c1cccc(NC(=O)c3ccccc3Br)c1)O2 (stereo not given) | 98.7%
CCOC(=O)c1c(C)nc2c(c1N)CC(=O)N2Cc1cc(OC)c(OC)c(OC)c1 | 48.7%
COc1cc(Nc2ncccc2NC(=O)c2cn(Cc3cccc(Oc4ccccc4)c3)nn2)cc(OC)c1 | 85.5%
O=C(Nc1cccnc1Nc1ccc(Cl)cc1)c1cn(Cc2ccc(F)cc2)nn1 | 88%
N=C(N)c1ccc(-c2ccc(-c3ccc(Cl)cc3)o2)o1 | 93.1%
Oc1c(Cl)cc(Cl)c2ccc(Cn3cc(-c4cccc(C(F)(F)F)c4)nn3)nc12 | 75%
CCCCCCCCn1ccc2cc(NC(=O)Cn3cc(CN4CCCCCC4)nn3)ccc21 | 96.8%
O=C1Nc2ccc(F)cc2/C1=N/c1nnc(Sc2ccccc2)s1 | 105%
CN(CCC#N)c1ccc(/C=C2\NC(=O)NC2=O)cc1 | 51.4%
c1ccc(CCc2ccccc2-c2cc(-c3ccccc3)on2)cc1 | 102%
C=CCn1c(SCC(=O)Nc2ccc(C(=O)/C=C/c3ccc(OC)cc3)cc2)nnc1-c1ccccc1 | 43.8%
COc1ccc2cc(Cn3cc[n+](Cc4ccc5ccccc5c4)c3)ccc2c1 | 11.8%

Compound | growth
COc1ccc(C2CC(c3ccc4c(c3)OCO4)=Nc3c(N)ncnc3N2)cc1 (stereo not given) | 118%
COc1ccc2[nH]cc(-c3nc(-c4cn(C)c5ccncc45)cs3)c2c1 | 85.1%
CC(C)c1ccc(C(=O)Nc2sc3cc(O)ccc3c2C#N)cc1 | 20.8%
COC1=CC(c2ccc[nH]2)=N/C1=C\c1[nH]c(C)c(CC(=O)OCc2ccccc2)c1C | -1.22% (active)
C=CC(=O)NCCOc1cccc(Nc2cc(NCCCNC(=O)C3CCC3)c(Br)cn2)c1 | -59.5% (active)
O=C(/C=C/c1ccc(Br)cc1)c1ccc(-n2cc(CN3CCN(c4cc5c(cc4F)c(=O)c(C(=O)O)cn5C4CC4)CC3)nn2)cc1 | 81.3%
C/C(=C(/c1ccc(Cl)cc1)c1ccc(OCCCN(C)C)cc1)c1ccc(Cl)cc1 | 111%
CCCCCCCCn1ccc2cc(NC(=O)Cn3cc(CN4CCN(CC)CC4)nn3)ccc21 | 71.8%
COc1cc(C2C3=C(COC3=O)N(CCO)c3cc4c(cc32)OCCO4)cc(OC)c1OC (stereo not given) | -4.33% (active)
OC(c1ccccc1)(c1ccccc1)c1ccccc1-c1ccccc1 | 104%
CCCNc1nc2ccccc2c2c(=O)c3cccc(Cl)c3sc12 | 99%
CCOC(=O)CSc1nc2sc3c(c2c(=O)n1-c1ccc([N+](=O)[O-])cc1)CCCCC3 | 97.2%
N=C(N)c1ccc(-c2ccc(-c3ccc(Cl)cc3Cl)s2)cc1F | 84.8%
Cn1cc(-c2csc(-c3cn(C(=O)OC(C)(C)C)c4ccccc34)n2)c2ccnc(Cl)c21 | 84.2%
CCOC(=O)c1c(NC(=O)CSc2n[nH]c3nc4ccccc4n23)sc(CC)c1C | 137%
COc1cc2c3c(n(CCCCNCCCn4c5c(c6cc(OC)c(OC)cc6c4=O)C(=O)c4cc6c(cc4-5)OCO6)c(=O)c2cc1OC)-c1cc2c(cc1C3=O)OCO2 | 106%
COc1ccc(-c2nnc(SCC(=O)Nc3ccc(/C(C)=N\O)cc3)n2-c2ccccc2)cc1OC | 65.2%
NC(=O)c1c(NC(=O)c2ccc(Cl)cc2)sc2c1CCC(=O)C2 | 25.1%
O=C(O)CCCc1cnc2c3sccc3nc(SCc3c(Cl)cccc3Cl)n12 | 44.8%
CC1=NN(c2ccc(Cl)cc2)CC1(C)N=O (stereo not given) | 86.1%

From PubChem BioAssay (NCI)
